Results from PubChem BioAssay AID1259415 (National Center for Advancing Translational Sciences (NCATS), 2018).
The campaign covered roughly 410,000 compounds. About 18,000 (4.4%) were called active. Roughly 7% stayed inconclusive and do not appear here. Cut-off read from the data, not from the text of the source: active = activity change below about -60%; inconclusive = no clear call, values can overlap the other calls; inactive = above about -39%. The list comes from a sample in which actives are over-represented; it also holds similar structures and randomly drawn compounds.

experiment: qHTS Assay for inhibitors of the human cytomegalovirus (HCMV); settings: HFF cells, HCMV-luciferase reporter, 72 h; at 57.5 µM; stronger effect = lower value
From the text: NCGC Assay Overview: Infection with human cytomegalovirus (HCMV) continues to pose significant threats for pregnant women and immunocompromised hosts. HCMV causes serious morbidity and mortality in transplant recipients, and congenital HCMV is the leading infectious cause of mental retardation and deafness in children. In the 1990s, the annual costs associated with the disease burden of congenital CMV were estimated at around $2 billion. A HCMV vaccine is not available yet and HCMV therapies result in intolerable side effects and emergence of drug resistant viruses. […] Towards this goal we have developed and characterized a luciferase HCMV reporter that was initially used in 96 well plates and then optimized to 1536-well plates for utilization in screening of the MLSMR collection, the NGCG diversity collection and the NCGC Pharmaceutical Collection of approved and investigational drugs.
NCGC Assay Protocol Summary:
This is a cell-based assay for HCMV inhibition in HFFs cells. The screening used 2 compound doses and the HCMV-luciferase at MOI of 1 PFU/cell. Cells were treated and infected with HCMV. At 72 h post infection cell lysates were collected and luciferase activity was determined using the Glomax-Multi + Detection System (Promega, Madison, WI). Data were normalized to the controls for basal activity (buffer only) and known HCMV inhibitors Salinmoycin.
1536-well assay protocol for the assay:
(1) Add 3 ul CMV/HFF cell culture. 1000 cells/well in DMEM nirmal media.
(2) Incubate 16 hr at 37C.
(3) Add 23 nl control compound, 10uM of Salinomycin.
(4) Add 23 nl compounds in DMSO solution.
(5) Add 3 ul CMV suspension. Final 1 puf/ul, Virus stock 2000pfu/ul
(6) Incubate 72 hrs at 37C.
(7) Add 4 ul OneGlo Luc Reagent.
(8) Incubate 5 min at room temperature.
% is set by controls: 0 for no effect and ±100 for the full control effect.

| SMILES | activity change, negative = inhibition |
| --- | --- |
| C=CCOc1ccc(C(=O)Nc2ccccc2C(=O)N2CCCC2)cc1 | 3.09% (inactive) |
| CCCCOc1ccc(Cl)cc1CSc1nncn1N | -20.2% (inactive) |
| CCOc1ccc(NC(=O)c2cn(C3CCCCC3)c(=O)c3c2c2ccccc2n3C)cc1 | -4.97% (inactive) |
| C/C(=N\NC(=S)NC1CCCCC1)c1ccc(C)o1 | -90.6% (active) |
| CCOc1ccc(N(CC(=O)NCCc2ccc(OC)cc2)S(C)(=O)=O)cc1 | -24% (inactive) |
| O=C(Nc1ccc2ccccc2c1)/C(=C/c1cccc(Br)c1)NC(=O)c1ccco1 | -64.4% (active) |
| Cc1ccc(S(=O)(=O)CC(=O)Nc2c(C)n(C)n(-c3ccccc3)c2=O)cc1 | 10.8% (inactive) |
| CCOC(=O)Nc1ccc2c(c1)N(C(=O)CCN1CCN(CCO)CC1)c1ccccc1CC2 | -20.5% (inactive) |
| CCCC[C@@H]1CN=C(N)N1CCc1cc(C(F)(F)F)cc(C(F)(F)F)c1 | -75% (active) |
| Cc1cccc(N2CCN(C(=O)Cn3ncc4c5ccccc5n(C)c4c3=O)CC2C)c1 (centres undefined) | 17.6% (inactive) |
| COc1ccccc1CNC(=O)c1ccccc1NC(=O)c1nsc2ccccc12 | 12.6% (inactive) |
| O=C(CSc1nc(=O)n(Cc2cccnc2)c2c1CCC2)Nc1ccc(F)cc1F | -15.2% (inactive) |
| CCOC(=O)C(O)(c1ccc(NC(=O)c2ccco2)c(OC)c1)C(F)(F)F (centres undefined) | 8.29% (inactive) |
| Cc1cc(C)c2oc(C(=O)Nc3ccc(S(=O)(=O)N(C)c4ccccc4)cc3)cc(=O)c2c1 | -2.92% (inactive) |
| CCc1ccc(C2CC(=O)c3c([nH]c(C(=O)OCc4ccc(C)cc4)c3C)C2)cc1 (centres undefined) | -27.1% (inactive) |
| CC(O)(c1cccc(F)c1)c1nc(-c2ccc3c(c2)OCO3)cs1 (centres undefined) | -11.8% (inactive) |
| Cc1cccc(C(C)C)c1NC(=O)C(NS(=O)(=O)c1cccc2nsnc12)c1ccccc1 (centres undefined) | -12.4% (inactive) |
| CC(C)Cn1c(C2CC(=O)N(c3ccccc3Cl)C2)nc2ccccc21 (centres undefined) | -19.6% (inactive) |
| NS(=O)(=O)c1ccc(CCNC(=O)c2ccc(Cl)c(S(=O)(=O)N3CCCCCC3)c2)cc1 | -69.2% (active) |
| Cn1cc(S(=O)(=O)N2CCCCCC2)cc1C(=O)N1CCN(c2ccc(F)cc2)CC1 | -13.3% (inactive) |
| CCc1cc2c(NC(Cc3ccccc3)C(=O)O)ncnc2s1 (centres undefined) | 32.8% (inactive) |
| Cc1cc(C)c(NC(=O)CSc2nc3ccncc3[nH]2)c(C)c1 | -3.75% (inactive) |
| CCOCCn1ccc2c(OCC(=O)NCc3ccc(C)cc3)cccc2c1=O | 22.4% (inactive) |
| COc1cccc(NC(=O)N(Cc2cn(C)c3ccccc23)C2CCCCCC2)c1 | -105% (active) |
| CC(C)(C)C(=O)c1c(N)[nH]c(C(=O)c2ccccc2)c1-c1ccc(F)cc1 | -5.27% (inactive) |
| O=C(CCCN1C(=O)/C(=C/c2cccs2)SC1=S)Nc1ccc(O)cc1 | -92.8% (active) |
| COc1cccc(C(=O)N2CCCC(CCC(=O)NCc3ccc(F)c(F)c3)C2)c1 (centres undefined) | 34.9% (inactive) |

| SMILES | activity change, negative = inhibition |
| --- | --- |
| Cc1c(Cl)cccc1NC(=O)C1CCCN(c2ncnc3onc(C)c23)C1 (centres undefined) | 4.4% (inactive) |
| COc1ccccc1NC(=O)c1cc(C2CC2)nc2c1c(C)nn2-c1ccc(C)cc1 | 16.5% (inactive) |
| O=C(c1cccnc1)N1CCN(S(=O)(=O)c2cccs2)CC1 | 7.09% (inactive) |
| Cc1nnc(C)n1-c1ccc(C(=O)Nc2cccc(Br)c2)cc1 | 33.2% (inactive) |
| COc1cc2c(C(=O)N(C)c3cc(Cl)ccc3OC)cn(C)c(=O)c2cc1OC | -37.5% (inactive) |
| CCc1ccc(CNC(=O)C2CCN(c3nn4cc(-c5ccc(F)cc5)nc4s3)CC2)cc1 | 0% (inactive) |
| Cc1cc(C)c(SCCc2ccncc2)c(C)c1 | -63.8% (active) |
| COC(=O)c1nn(-c2cccc(Cl)c2)ccc1=O | -24.4% (inactive) |
| Cc1ccc(Nc2c(-c3ccc(N(C)C)cc3)nc3nc[nH]n23)cc1 | -7.65% (inactive) |
| O=C(CCN1CCc2ccccc2C(O)(c2ccccc2)C1)c1ccc2c(c1)OCCO2 (centres undefined) | 25.7% (inactive) |
| Cc1ccc(S(=O)(=O)N2CCN(c3ncnc4ccccc34)CC2)cc1 | -87.3% (active) |
| CCOC(=O)C1(Cc2cccc(OC)c2)CCN(C(C)COC)CC1 (centres undefined) | -7.28% (inactive) |
| COc1ccc(C(=O)N2CCCCC2C(=O)Nc2ccc(-n3nc(C)cc3C)cc2)o1 (centres undefined) | 7.64% (inactive) |
| CC(=O)Nc1ccc(NC(=O)CCCc2nc(-c3ccc(C(C)(C)C)cc3)no2)cc1 | -87.3% (active) |
| Cc1nc(-c2ccccc2C(C)C)nc(NCc2ccc(-c3cccnc3)cc2)c1C | 28% (inactive) |
| COc1ccccc1CNS(=O)(=O)c1ccc2c(c1)NC(=O)CS2 | -16.2% (inactive) |
| CCc1cccc(-n2nnc(-c3nsc(NC(=O)c4ccc(C)cc4)n3)c2C)c1 | -39.1% (inactive) |
| CCC(=O)N1c2ccccc2CC1C(=O)N1CCN(c2ccccc2F)CC1 (centres undefined) | 3.71% (inactive) |
| COc1ccc(-c2nnc(SCC(=O)Nc3ccc(C(C)C)cc3)nc2-c2ccc(OC)c(OC)c2)cc1OC | 2% (inactive) |
| O=C(Nc1ccc2oc(-c3ccc(O)c(Br)c3)nc2c1)c1cc2ccccc2o1 | 17.1% (inactive) |
| COc1cc(C=C(OC(C)=O)c2ccc3c(c2)OCO3)cc(OC)c1OC | 62.8% (inactive) |
| CCOc1ccc(-c2cc(C(=O)N/N=C/c3ccc(O)cc3)c3ccccc3n2)cc1 | -83% (active) |
| N#Cc1ccc(C(=O)Nc2nc(-c3cccs3)c(C(=O)C(F)(F)F)s2)cc1 | -96.5% (active) |
| Cc1c(NC(=O)CN2C(=O)C(=O)N(Cc3ccccc3)C2=O)c(=O)n(-c2ccccc2)n1C | -22.2% (inactive) |
| COc1ccccc1C(=O)Nn1c(-c2cccs2)nc2ccccc2c1=O | -71.7% (active) |
| COc1ccc(-c2cnn(C(C)(C)C(=O)Nc3ccccn3)c2)cc1OC | 25% (inactive) |
| CCCOC(=O)c1c(NC(=O)c2cc3nc(-c4ccc(OC)cc4)cc(C(F)(F)F)n3n2)sc2c1CCCC2 | -2.77% (inactive) |
